Laboratory results published in PubChem BioAssay (NCI).
This is part of a sample that, as a whole, favours compounds with a hit. Of some 83,000 tested, about 20% had one in any assay.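 Each cell line was grown in a 96-well plate and treated with one concentration of compound for 48 hours. Values below 10 were considered active.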 Unmarked numbers belong to inactive results. The source made the active and inactive calls.

Assays:
Assay in all cases: NCI-60 one-dose screen, 48 h (100 = growth as untreated, 0 = no growth, -100 = all killed)
Details in all cases: 10 µM
EKVX NSCLC = system: EKVX NSCLC
SN12C renal = system: SN12C renal
TK-10 renal = system: TK-10 renal
ACHN renal = system: ACHN renal
CAKI-1 renal = system: CAKI-1 renal
CCRF-CEM leukemia = system: CCRF-CEM leukemia
MOLT-4 leukemia = system: MOLT-4 leukemia
SR leukemia = system: SR leukemia
UO-31 renal = system: UO-31 renal
A498 renal = system: A498 renal

SMILES	growth (EKVX NSCLC)	growth (SN12C renal)	growth (TK-10 renal)	growth (ACHN renal)	growth (CAKI-1 renal)	growth (CCRF-CEM leukemia)	growth (MOLT-4 leukemia)	growth (SR leukemia)	growth (UO-31 renal)	growth (A498 renal)
Clc1nc(Cl)c2c(ncn2C/C=C\Cn2cnc3c(Cl)nc(Cl)nc32)n1	-79.8% (active)	-5.17% (active)	-97.2% (active)	-100% (active)	-100% (active)	-81% (active)	-59.4% (active)	-66.3% (active)		
CS(=O)(=O)Nc1cccc(-c2cc(-c3ccccc3Cl)c(C#N)c(N)n2)c1	27%	51.6%	63.5%	46.8%	16.1%	20.6%	24.6%	23.9%		
CCC1(C(C)C)NC(=O)NC1=O (stereo unspecified)	99.4%	88.1%	113%	99.9%	104%	92.4%	101%	90.2%		
Cc1cn(C2CCCCO2)c(=O)nc1NO (stereo unspecified)	92.9%	103%	103%		108%	102%	99.1%	116%	101%	
c1ccc([C@H]2CN3CCSC3=N2)cc1	98.3%	109%	112%		93.6%	99.1%	98.5%	103%	88.2%	85%
COc1cc(Cc2cc(-c3ccc(Cl)cc3)n[nH]c2=O)ccc1O	-26% (active)	98%	157%	109%	132%		-59.9% (active)			104%
CCCCCCN(CCCCCC)CC(O)c1ccc2c3c(cccc13)CC2 (stereo unspecified)	71.5%	61.4%		53.8%	59.6%		53.3%	21.7%	32%	24.5%
CN(C)CCCn1c(=O)c2ccccc2c2cnc3[nH]ccc3c21	10.5%	10.2%	8.77% (active)	-1.65% (active)	22.5%	18.6%	-5.39% (active)	-35% (active)		
CC(C)=CCc1ccc(O)c(=O)cc1C(C)C	13.8%	25%	18.3%	24.8%	-8.29% (active)	9.68% (active)	8.5% (active)	5.25% (active)		52.6%
CN1c2ccccc2[C@]2(Cc3ccccc3)Cc3ccccc3N[C@H]12	114%	109%	114%		112%	92.2%	90.2%	91.2%	73.4%	113%
COc1ccc(-c2nc3ncccn3c2-c2nnc(-c3ccc(F)cc3)o2)cc1	96%	91%	113%	97.6%	100%	94.4%	97.1%	108%		81%
O=C(CSSCC(=O)c1ccc(Cl)cc1)c1ccc(Cl)cc1	91.4%	79.1%	41.3%		96.5%	15.3%	13.9%	18.7%	86.4%	
CCCCOc1ccc(NC(=O)Nc2nnc(C)s2)cc1	99.6%	93.3%	118%			72.9%	90.4%	101%	87%	108%
COc1ccc2c(c1)[n+]([O-])c(C#N)c(NC(=O)c1ccco1)[n+]2[O-]	119%	110%	112%	95.1%	96.5%	220%	93.3%	87.4%		
CCOCCOCCOCCOCCOCCOCCOCCOCCOCCO (tested in a mixture with another compound)	12.7%	10.5%	0.0792% (active)		13.1%	-39.9% (active)	-49.5% (active)	-52.4% (active)	19.1%	32.8%
COc1ccc2c(c1)C(=O)c1c-2c(OCCN(C)C)nc2ccccc12	44.7%	34.7%	43.3%			20.9%	4.41% (active)		-4.51% (active)	65.8%
O=C1OCC2=C1C(c1cccc(Br)c1)c1cc3c(cc1N2CCO)CCC3 (stereo unspecified)	47.7%	21.2%	62.6%	20.9%	20.8%	8.55% (active)	14.1%	28.5%		-11.2% (active)

SMILES	growth (EKVX NSCLC)	growth (SN12C renal)	growth (TK-10 renal)	growth (ACHN renal)	growth (CAKI-1 renal)	growth (CCRF-CEM leukemia)	growth (MOLT-4 leukemia)	growth (SR leukemia)	growth (UO-31 renal)	growth (A498 renal)
Nc1ncn([C@@H]2O[C@H](CO)[C@@H](O)[C@H]2O)c(=O)n1	107%	14.8%	40.5%	11.8%	22.3%		33.6%	7.12% (active)		28.5%
CC1(O)CCC2CC3OC3(C)CCC3OC3(C)CCC1C2(C)C (stereo unspecified)	93.5%	104%	109%	102%	100%	267%	104%	116%		
NC(=O)c1ccc(-c2cccc3c(=O)nc(N4CCOCC4)oc23)cc1	97.3%	104%		100%		98.6%	103%	92%	89.2%	98.2%
COc1cc2nc(Nc3cccc(C(=O)O)c3)nc(N)c2cc1OC	95.2%	95.4%	108%		93.7%		12.8%	105%	78.3%	117%
CCN(CC)CCOc1nc2ccccc2c2c1-c1ccc(OC)cc1C2=O	16%	18.1%	-1.29% (active)	-6.81% (active)	-28.6% (active)	4.01% (active)	-2.16% (active)	-8.96% (active)		39.9%
CC(=O)c1cc(Cl)ccc1O	108%	110%	98.9%	99.8%	107%	100%	101%	104%		100%
S=c1[nH]ccn1-c1c(Cl)cccc1Cl	103%	92.6%	112%			76.7%	106%	104%	91%	116%
N#Cc1cc(-c2cc3ccccc3o2)oc1N	-26.4% (active)	8.73% (active)	11.9%	1.36% (active)	-10.4% (active)	-29.6% (active)	-12.4% (active)	-23.5% (active)		
CCCCCCCCCCCCC1C/C=C\CCCC(=O)O1 (stereo unspecified)	94%	119%	113%		113%		37.4%	-18.4% (active)	93.1%	128%
CCCCOC(=O)Oc1ccc(C(=O)Oc2ccc(OCC)cc2)cc1	98%	95.3%	117%	90.2%	87.1%	8.77% (active)	111%	107%		
CCN1CCN(c2nc3ccccc3c3c(=O)c4ccccc4sc23)CC1	59.1%	41.6%		22.8%		29.2%	2.07% (active)	-11.8% (active)	29.8%	37%
O=C1C(c2ccccc2)C2C=CC(C2)N1O (stereo unspecified)	101%	102%	101%		106%	82.6%	92.5%	105%	68%	
CCN(CC)CCCC(C)Nc1ccc2ccc(Cl)cc2n1 (stereo unspecified)	103%	88.8%	100%	98.5%	104%	102%	96.5%	96.4%		92.3%
COc1cc(OC)cc(-c2cncn2-c2ccc(-c3nc4cc(OC)cc(OC)c4s3)cc2)c1	51.3%	80.4%		67.4%	29%	21.6%	44.3%	35.5%	49.5%	
Cc1ccc(Nc2nnc(-c3cc(-c4ccncc4)n(-c4ccccc4)n3)s2)cc1	97.7%	88.5%	102%		85.9%	35.7%	59.5%	63.6%	40.3%	
CCOC(=O)c1ccc(NC(=O)Nc2ncc(Cl)cc2Cl)cc1	111%	86.8%	108%			81.7%	93.2%	95.9%	96.4%	91.9%
